Results published in PubChem BioAssay AID602293 (National Center for Advancing Translational Sciences (NCATS), 2012).
Among all 1,300 compounds or so, about 30 (2%) were called active. Not shown: some 10% with an inconclusive outcome. Calls follow the shape of the dose curve; as a rule, active = well fitted inhibition curve with a large enough effect; inconclusive = small, poorly fitted or top-dose-only effect; inactive = flat fitted curve, though single readings scatter. What follows is part of a selection rich in actives, with near analogues and random picks from the rest. A call without a number means that no potency is given here.

Test: qHTS for antagonists of the Thyroid Stimulation Hormone Receptor: Hit Validation in HTRF Activity in a Luteinizing Hormone Receptor Cell Line
Settings: LHR-expressing cell line, cAMP HTRF, antagonist mode; series mostly up to 58 µM
Description: The thyroid-stimulating hormone receptor (TSHR) is a member of the 7 trans-membrane-spanning receptor (7TMR) family of cell surface receptors. TSHR-mediated hyperthyroidism is important in thyroid pathology. The development of small molecule antagonists of TSHR may lead to therapeutic approaches for TSHR-mediated hyperthyroidism caused by constitutively activating mutations or stimulating auto-antibodies associated with Graves' disease. Graves' disease is the leading cause of hyperthyroidism and is caused by autoantibodies that stimulate TSHR (TsAbs) causing thyroid growth and unregulated overproduction of thyroid hormones and existing treatments have liabilities (agranulocytosis). In addition, TSHRs are known to be expressed in multiple extrathyroidal tissues including bone, brain, kidney, testis, fat and cells of the immune system but the role of the TSHR in these tissues is not clear. Therefore, TSHR antagonists/inverse agonists could be used as probes of extrathyroidal TSHR function. Finally, TSHR inverse agonists, which are a subclass of antagonists that inhibit agonist-independent (or basal or constitutive) TSHR signaling, could be used to inhibit TSH-independent signaling in patients with recurrent or metastatic thyroid cancer who are receiving thyroid hormone to suppress TSH.
In collaboration between scientist from the NCGC and the NIDDK, a miniaturized HTRF high-throughput screen was developed. It's a cell based assay, where an anti cAMP antibody contains a fluorescent cryptate tag (excitation 337 nm; emission 620 nm) and the acceptor is cAMP-d2 (excitation 620 nm; emission 665 nm). When antibody and cAMP-d2 interact and are excited by a 337 nm light, a FRET occurs resulting in emission at 665 nm. The assay is competition between cAMP-d2 and cAMP (from the cell lysate). The homogeneous protocol allows for one step dispense after stimulation that is automation friendly. In order to confirm specificity of the compounds to the TSHR, a confirmatory assay was conducted on a similar family member, the Luteinizing Hormone (LH) receptor, transfected into a HEK 293 cell line, using an orthogonal detection technology to measure cAMP stimulation: antibody-based Homogeneous Time Resolved Fluorescence (HTRF).
NIH Chemical Genomics Center [NCGC]
NIH Molecular Libraries Probe Centers Network [MLPCN]
Assay Provider: Marvin Gershengorn, NIDDK
Homogeneous Time Resolved Fluorescence (HTRF) cAMP Assay. HEK 293 cells stably transfected with a vector containing the LH receptor and maintained under hygromycin selection were obtained from the laboratory of Dr. Marvin Gershengorn. Compounds were assayed using a HTRF cAMP detection kit (Cisbio) on the LH receptor transfected cell line. Briefly, 750 cells were plated in 2.5 ul/well of complete media (DMEM containing 10 % FCS, and 100 uM RO 20-1724) in 1536 well solid bottom white plates and 23 nl/well compound in DMSO solution or controls was added. Following 30 minute incubation at room temperature, 2.5 ul/well of labeled d2 cAMP and 2.5 ul/well of anti-cAMP antibody (both diluted 1:20 in lysis buffer) were added to each well using a flying reagent dispenser (Aurora Discovery, San Diego) . Plates were measured using the Envision plate reader (PerkinElmer, Boston, MA) with excitation at 330 nm and emissions of 615 nm and 660 nm.
Potency is read from the fitted curve at half-maximal effect.

| Structure (SMILES) | Potency |
| --- | --- |
| COc1ccc(CC(=O)Nc2cccc(-c3nnc(-c4cccc(C)c4)o3)c2)cc1OC | 21.3 µM (active) |
| COc1ccc(Nc2ccc([N+](=O)[O-])c3nonc23)c(OC)c1 | inactive |
| CCCCn1c(-c2c(Cl)c(C)nn2C)n[nH]c1=S | inactive |
| O=C(Nc1cc(S(=O)(=O)N2CCCCC2)ccc1Cl)c1ccccc1NS(=O)(=O)c1ccc(F)cc1 | inactive |
| CCc1ccccc1NC(=O)CN1CCN(C(=O)CNC(=O)Cc2cccc3ccccc23)CC1 | inactive |
| CCc1ccc(-c2cc(C)no2)cc1S(=O)(=O)N1CCN(c2ccccn2)CC1 | inactive |
| COc1cccc(CN(C)C(=O)c2ccc(OCC(=O)Nc3cccc(C(F)(F)F)c3)c(OC)c2)c1 | inactive |
| Cc1cccc(N2CCN(S(=O)(=O)c3ccc4c(c3)NC(=O)CS4)CC2)c1C | inactive |
| Cc1n[nH]c(C)c1S(=O)(=O)N1CCCC(C(=O)N2CCN(c3ccc(Cl)cc3)CC2)C1 (stereo not drawn) | inactive |
| N#Cc1c(Cl)nsc1NC(=O)c1ccccc1 | inactive |
| CCCC(=NC(C)CC)C1=C(O)CC(c2ccccc2)CC1=O (stereo not drawn) | inactive |
| COc1ccc(-c2nc(CS(=O)CC(=O)NCc3ccccc3)c(C)o2)cc1OC (stereo not drawn) | inactive |
| CCOc1cc(N2CCOCC2)c(OCC)cc1NC(=O)c1cc(S(=O)(=O)N2CCOCC2)ccc1C | inactive |
| O=C1C=CC(=O)N1CCCCCCN1C(=O)C=CC1=O | 33.8 µM (active) |
| CCn1c(=NC(=O)CSC(C)=O)sc2cc(OC)ccc21 | inactive |
| CCn1nc(C)cc1-c1nnc(Sc2ncc([N+](=O)[O-])s2)n1C | 37.9 µM (active) |
| COc1ccccc1-n1cnc2cc(NS(=O)(=O)c3ccc(Br)cc3)ccc21 | inactive |
| COC(=O)CCN(Cc1cc(OC)ccc1OC)S(=O)(=O)c1ccccc1Br | inactive |
| O=C(Nc1ccc(Oc2ccc(Cl)cc2)c(Cl)c1)c1cc(I)cc(I)c1O | inactive |
| CCOC(=O)N1CCN(C(=O)c2ccc3c(c2)N=C(CC)c2cc(C)ccc2S3)CC1 | inactive |
| Cc1cccc(OCC(=O)Nc2nc3ccc([N+](=O)[O-])cc3s2)c1C | inactive |
| CCCCNc1c(-c2cccc(-c3ccc(OC)cc3)c2)nc2ccc(C)cn12 | inactive |
| Cc1cccc(NC(=O)c2ccc(Cl)c(S(=O)(=O)N3CCc4ccccc43)c2)n1 | inactive |
| COc1cc([N+](=O)[O-])cc(/C=C2/SC(=S)N(Cc3ccccc3)C2=O)c1O | inactive |
| O=S(=O)(Nc1cccnc1)c1ccc(C2CCCCC2)cc1 | inactive |

| Structure (SMILES) | Potency |
| --- | --- |
| CC1=CC(=O)C(C(C)C)=C/C1=N/OS(=O)(=O)c1ccccc1 | 21.3 µM (active) |
| CC(Sc1nn(-c2ccc(F)cc2)c(=S)s1)C(=O)c1c(N)n(C)c(=O)n(C)c1=O (stereo not drawn) | inactive |
| Cn1c(=O)c(C(=O)NNC(=O)c2cccc(Cl)c2)c(O)c2ccccc21 | inactive |
| CCN(CC)S(=O)(=O)c1ccc(Oc2ccc(S(=O)(=O)N(CC)CC)cc2)cc1 | inactive |
| COc1cc(C(C(=O)NCc2ccccc2)N(C(=O)c2snc(C(N)=O)c2N)C2CCCC2)cc(OC)c1OC (stereo not drawn) | inactive |
| O=C(NC1CCCCC1)C(c1cccs1)N(Cc1cccs1)C(=O)c1cccs1 (stereo not drawn) | inactive |
| CCN(c1ccccc1)S(=O)(=O)c1ccc(NC(=O)c2nc(S(C)(=O)=O)ncc2Cl)cc1 | 33.8 µM (active) |
| c1ccc2c(Cn3nnc4ccccc43)cccc2c1 | inactive |
| COc1ccc(Cc2nc(C(=O)Nc3ccc(Cl)cc3)cs2)cc1 | inactive |
| C=C(C)CNc1cc(S(=O)(=O)N2CCOCC2)ccc1Oc1ccccc1 | inactive |
| CC1CC1C(=O)N1CCN(S(=O)(=O)c2cc(C(F)(F)F)cc(C(F)(F)F)c2)CC1 (stereo not drawn) | inactive |
| CC(=O)c1ccc(N(C(=O)CNC(=O)c2ccco2)C(C(=O)NC2CCCC2)c2ccncc2)cc1 (stereo not drawn) | inactive |
| CCN(CC)c1ccc2nc3ccccc3[n+](CC)c2c1 | 30.1 µM (active) |
| COC(=O)c1ccc(-c2noc(CN(C)CCC3CCCCO3)n2)cc1 (stereo not drawn) | inactive |
| N#C/C(=N\Nc1ccc(Cl)c(Cl)c1)C(=O)C1CC1 | inactive |
| CC(C)N(Cc1ccccc1)C(=O)COC(=O)c1cnc(Cl)c(Cl)c1 | inactive |
| O=C(NCCC1=CCCCC1)C(=O)NCC1OCCCN1S(=O)(=O)c1ccccc1 (stereo not drawn) | inactive |
| O=C(NCCC1=CCCCC1)C1CCCN(S(=O)(=O)c2ccccc2)C1 (stereo not drawn) | inactive |
| COc1ccccc1NS(=O)(=O)c1cccc(NC(=O)c2ccc3ccccc3n2)c1 | inactive |
| CC(C)(C)C(=O)NC(NC(=S)Nc1sc2c(c1C#N)CCCC2)C(Cl)(Cl)Cl (stereo not drawn) | inactive |
| CSc1nc(-c2ccc(Cl)cc2Cl)[nH]c(=O)c1C#N | inactive |
| CCOC(=O)CCCCCC(=O)Nc1ccc2c(c1)CC(=O)N([C@H](C)CO)C[C@@H](C)[C@H](CN(C)Cc1ccc3c(c1)OCO3)O2 | inactive |
| N=c1oc2ccccc2cc1C(=O)NC1CCCCCC1 | inactive |
| CCOC(=O)CCS(=O)(=O)c1nc(-c2ccccc2)cc(C(F)(F)F)n1 | inactive |
| COc1ccc(-c2csc(NC(=O)c3ccccc3NS(=O)(=O)c3ccc(F)c(F)c3)n2)cc1 | inactive |

| Structure (SMILES) | Potency |
| --- | --- |
| CC(C)(C)OC(=O)NCCCCCc1cn([C@@H](CO)C(=O)NCCCCCCCCCCC(=O)N2CCN(C(=O)OC(C)(C)C)CC2)nn1 | 37.9 µM (active) |
| CCn1c(Cl)c(C=O)s/c1=N\S(=O)(=O)c1ccccc1 | 37.9 µM (active) |
| O=C(O)c1ccc(Cl)cc1Nc1nc2cc(Cl)ccc2o1 | inactive |
| COc1ccc(CN(C)C(=O)COC(=O)c2ccc(-c3ccccc3)cc2)c(OC)c1OC | inactive |
| Clc1ccc(CCNc2ncnc3nc[nH]c23)cc1 | inactive |
| CCOC(=O)c1c(NC(NC(=O)C(C)C)C(Cl)(Cl)Cl)sc2c1CCC2 (stereo not drawn) | inactive |
| Cc1ccc(-n2c(Cl)c(Cl)nc(Cl)c2=O)cc1 | 37.9 µM (active) |
| OCCSc1nnc(Nc2ccccc2)s1 | inactive |
| COc1cc(C(C)=O)ccc1OCC(=O)Nc1ccc(Cl)c(S(=O)(=O)N2CCOCC2)c1 | inactive |
| O=C(Nc1nc(-c2ccc(F)cc2)cs1)C1CCN(C(=O)c2ccc(F)cc2)CC1 | inactive |
| CCSc1nsc(NC(=O)Nc2cccc(OC)c2)n1 | inactive |
| Cc1csc(NC(=O)c2cc3c(C)nn(Cc4ccccc4Cl)c3s2)n1 | inactive |
| CN(C)S(=O)(=O)c1cccc(-c2nnc(SCc3ccc4c(c3)OCCO4)o2)c1 | inactive |
| COc1ccc(CCNc2ncnc3c2[nH]c2cc(OC)c(OC)cc23)cc1OC | inactive |
| O=c1c(Sc2ccccc2)c(C(F)(F)F)[nH]n1-c1ccccc1 | inactive |
| O=C1C(Cl)=C(Nc2ccc(O)cc2)C(=O)c2ccccc21 | inactive |
| COc1cc2cnc(-c3ccccc3)c(-c3ccc(C#N)cc3)c2cc1OC | inactive |
| CCCCCCOc1ccc(NC(=O)CC2C(=O)N(CC)C(=S)N2Cc2ccco2)cc1 (stereo not drawn) | inactive |
| COc1ccc(CNC(=O)Cn2nc(Cc3cccnc3)c3ccccc3c2=O)cc1 | inactive |
| CCC(C)(C)C1CCC(NC(=O)N2CCN(c3ccccc3O)CC2)CC1 (stereo not drawn) | inactive |
| O=C(Oc1c(Br)cc([N+](=O)[O-])cc1Br)c1cccnc1 | inactive |
| Cc1ccc(C(=O)C2=C(O)C(=O)N(c3ncccn3)C2c2ccccc2F)o1 (stereo not drawn) | inactive |
| COc1ccc2cc(/C=C3\SC(=S)NC3=O)c(N3CCOCC3)nc2c1 | inactive |
| Nc1nc(SCc2ccccc2Cl)ns1 | inactive |
| O=C(OCn1ncc(Cl)c(Cl)c1=O)c1ccccc1Cl | inactive |

| Structure (SMILES) | Potency |
| --- | --- |
| Cc1onc(-c2ccccc2Cl)c1C(=O)NC(=S)Nc1ccc(C(C)C)cc1 | inactive |
| N#C/C(=N\Nc1cccc([N+](=O)[O-])c1)C(=O)c1ccc(Br)cc1 | inactive |
| O=[N+]([O-])c1ccc(Sc2cccc[n+]2[O-])c2nonc12 | 23.9 µM (active) |
| O=S(=O)(c1cc(C(F)(F)F)ccc1Cl)N1CCN(c2ncnc3ccccc23)CC1 | inactive |
| COc1ccc(OC)c(NC(=O)c2cc(S(=O)(=O)NCc3ccco3)ccc2F)c1 | inactive |
| COc1ccccc1CNC(=O)CSc1nc(N)c(C#N)c(-c2cccs2)c1C#N | inactive |
| Brc1ccc(CNc2ccc3ncccc3c2)cc1 | inactive |
| COc1ccc(/C=N/NC(=O)c2ccoc2C)cc1COc1c(C)cccc1C | inactive |
| COc1ccc(OC)c(NC(=O)CSc2ncnc3c2cnn3-c2ccccc2Cl)c1 | inactive |
| c1ccc2c(CSc3ncnc4nc[nH]c34)cccc2c1 | inactive |
| COC(=O)c1ccc(NC(=O)c2nc(S(=O)(=O)Cc3cccc(C)c3)ncc2Cl)cc1 | inactive |
| CN1CCN(C2=CC3=CC(=C(C#N)C#N)CCC3CC2)CC1 (stereo not drawn) | inactive |
| COc1ccc(NC(=O)/C(Cl)=C(/Cl)S(=O)Cc2ccccc2Cl)cn1 (stereo not drawn) | 37.9 µM (active) |
| O=C1CCCN1c1ccc(S(=O)(=O)Oc2ccc(Cl)cc2)cc1[N+](=O)[O-] | inactive |
| Cc1ccc(S(=O)(=O)Nc2ccccc2N2CCCCC2)cc1 | inactive |
| CCn1nc([N+](=O)[O-])c(C(C#N)c2nc3cc(C(F)(F)F)ccc3s2)c(Cl)c1=O (stereo not drawn) | inactive |
| CC1(C)CC2(CCCN3C(=O)CSC32)CCS1 (stereo not drawn) | inactive |
| O=c1[nH]nc(Cc2ccc(-c3cccc(Cl)c3)o2)c2ccccc12 | inactive |
| COc1ccc(CCNC2=C(Cl)C(=O)N(CCc3ccc(OC)c(OC)c3)C2=O)cc1OC | 37.9 µM (active) |
| COc1cccc(N2CCN(c3ncnc4c3cnn4-c3ccc(C)cc3C)CC2)c1 | 33.8 µM (active) |
| O=C(COc1ccc(Cl)cc1)Nc1ncc([N+](=O)[O-])s1 | inactive |
| CC(=O)NC1=C(Nc2ccc(N(C)C)cc2)C(=O)c2ccccc2C1=O | inactive |
| Cc1ccc(CS(=O)(=O)c2ncc(Cl)c(C(=O)Nc3nnc(C(C)C)s3)n2)cc1 | inactive |
